Measurements: PubChem BioAssay (EPA / NIEHS)
Results filed as inconclusive are left out. A structure can be active in one record and inactive in another. Calls of active or inactive are those of the source. Rule for the calls: active = hit-call score of the fitted dose curve at least 0.9, where 1 is the maximum; inconclusive = response in the unintended direction; inactive = score below 0.9.

Columns and labels:
[1] = ATG_XTT_Cytotoxicity: Cytotoxicity Assessment in the Attagene TRANS-FACTORIAL HepG2 Assay (AID 2283584)
Procedure, shortened: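 Cells: human HepG2, transiently transfected with MRTU reporter constructs. Exposure 24 h. Readout: XTT, cell number. Baseline/neg ctrl DMSO; loss-of-signal scored.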

[2] = TOX21_p53_BLA_p2_viability: Viability Assessment in the Tox21 HCT-116 p53 Agonism Beta-lactamase Assay, Phase 2 (AID 2283591);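 note: compound exposure lasted 16 h at 37 °C; actives lower the ATP signal meaning cytotoxicity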
Procedure, shortened: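 HCT-116 p53-bla cells (4000/well) rested 5 h at 37C, then received compounds in DMSO (217-fold dilution) for 16 h at 37C, 5% CO2. After the CCF4 read, CellTiter-Glo was added; ATP luminescence was read after 30 min at room temperature.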

[3] = biological target: Cellular tumor antigen p53 (Homo sapiens) (UniProt P04637); experiment: TOX21_p53_BLA_p2_ratio: Tox21 HCT-116 p53 Agonism Beta-lactamase Assay, Ratio, Phase 2 (AID 2283592)
Chain of Cellular tumor antigen p53 (Homo sapiens) (P04637 whole entry, looked up): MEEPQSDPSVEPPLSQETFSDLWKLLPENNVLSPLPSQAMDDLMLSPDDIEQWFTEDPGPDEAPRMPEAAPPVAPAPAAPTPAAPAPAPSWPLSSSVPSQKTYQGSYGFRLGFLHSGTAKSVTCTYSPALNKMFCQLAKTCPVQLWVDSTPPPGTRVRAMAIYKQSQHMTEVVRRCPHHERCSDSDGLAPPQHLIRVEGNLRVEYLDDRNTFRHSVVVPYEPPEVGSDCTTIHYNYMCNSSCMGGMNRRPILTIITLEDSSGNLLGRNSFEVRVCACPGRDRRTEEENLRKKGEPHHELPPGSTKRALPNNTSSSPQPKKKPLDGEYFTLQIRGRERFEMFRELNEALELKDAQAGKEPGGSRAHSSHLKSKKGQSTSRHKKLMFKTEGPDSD
Procedure, shortened: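 Plated HCT116 p53-bla cells (4000/well) received compound after 5 h, then 16 h at 37C/5% CO2. CCF4-AM added, 2 h RT. Ratio of 460 to 530 nm emission taken as the p53 reporter signal.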

[4] = TOX21_p53_BLA_p3_viability: Viability Assessment in the Tox21 HCT-116 p53 Agonism Beta-lactamase Assay, Phase 3 (AID 2283593);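 note: cells exposed to compound for 16 h before reading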
Procedure, shortened: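 HCT-116 cells (4000/well) rested 5 h at 37C, then got DMSO compounds by pin tool (217-fold dilution) for 16 h at 37C, 5% CO2. After the bla read, CellTiter-Glo was added and luminescence read at 30 min, room temperature.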

[5] = biological target: Cellular tumor antigen p53 (Homo sapiens) (UniProt P04637); experiment: TOX21_p53_BLA_p3_ratio: Tox21 HCT-116 p53 Agonism Beta-lactamase Assay, Ratio, Phase 3 (AID 2283596)
Procedure, shortened: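 Cells were seeded at 4000/well, rested 5 h at 37C, then dosed with DMSO compound solutions (217-fold dilution) for 16 h. CCF4-AM substrate was loaded for 2 h at room temperature, and the 460/530 nm emission ratio was fitted for gain of signal versus DMSO.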

[6] = TOX21_p53_BLA_p4_viability: Viability Assessment in the Tox21 HCT-116 p53 Agonism Beta-lactamase Assay, Phase 4 (AID 2283597);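 note: hits lower the luminescence signal meaning cytotoxicity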
Procedure, shortened: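 Readout: ATP luminescence (CellTiter-Glo), measured 30 min after reagent addition at RT. The reagent followed a 2 h CCF4-AM incubation, and the cells had been exposed to compound for 16 h at 37C.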

[7] = biological target: Cellular tumor antigen p53 (Homo sapiens) (UniProt P04637); experiment: TOX21_p53_BLA_p5_ratio: Tox21 HCT-116 p53 Agonism Beta-lactamase Assay, Ratio, Phase 5 (AID 2283599)
Procedure, shortened: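 HCT-116 cells carrying a p53-inducible beta-lactamase reporter were seeded at 4000 cells/well and dosed after 5 h with compound in DMSO (217-fold dilution). After 16 h at 37C, CCF4-AM substrate was added for 2 h, and the 460/530 nm emission ratio was scored as gain-of-signal versus DMSO.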

[8] = TOX21_p53_BLA_p5_viability: Viability Assessment in the Tox21 HCT-116 p53 Agonism Beta-lactamase Assay, Phase 5 (AID 2283600)
Procedure, shortened: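 Workflow: seed 4000 cells per well, wait 5 h, add compounds (DMSO, 217-fold dilution), incubate 16 h, load CCF4-AM 2 h, add CellTiter-Glo, read luminescence after 30 min.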

[9] = biological target: Cellular tumor antigen p53 (Homo sapiens) (UniProt P04637); experiment: TOX21_p53_BLA_p4_ratio: Tox21 HCT-116 p53 Agonism Beta-lactamase Assay, Ratio, Phase 4 (AID 2283601)
Procedure, shortened: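 HCT116 cells carrying an inducible beta-lactamase reporter were plated at 4000 cells/well, rested 5 h, then exposed to compounds in DMSO (217-fold dilution) for 16 h at 37C. CCF4-AM substrate was loaded 2 h at room temperature; 460/530 nm emission ratio scored gain-of-signal versus DMSO.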

CC1(C)[C@@H]2CC[C@@]1(C)[C@H](O)C2
outcome [1]: inactive | outcome [2]: inactive | outcome [3]: inactive | outcome [4]: inactive | outcome [5]: inactive

COC(=O)Cc1cccc2ccccc12
outcome [1]: inactive | outcome [2]: inactive | outcome [3]: inactive | outcome [4]: inactive | outcome [5]: inactive | outcome [6]: inactive | outcome [7]: inactive | outcome [8]: inactive | outcome [9]: inactive

N#Cc1ccccc1
outcome [1]: inactive | outcome [2]: inactive | outcome [3]: inactive | outcome [4]: inactive | outcome [5]: inactive | outcome [6]: inactive | outcome [7]: inactive | outcome [8]: inactive | outcome [9]: inactive

Cc1ccc(C=O)cc1
outcome [1]: inactive

CCCCCCCCCCN
outcome [1]: inactive | outcome [2]: inactive | outcome [3]: inactive | outcome [4]: inactive | outcome [5]: inactive | outcome [6]: inactive | outcome [7]: inactive | outcome [8]: inactive | outcome [9]: inactive

Cc1ccc(C(=O)c2cc(O)c(O)c([N+](=O)[O-])c2)cc1
outcome [1]: inactive | AC50 [2]: 53.8 µM (active) | outcome [2]: inactive | AC50 [3]: 14.6 µM (active) | outcome [3]: inactive | AC50 [4]: 46.1 µM (active) | outcome [4]: inactive | outcome [5]: inactive | AC50 [6]: 46.1 µM (active) | outcome [6]: inactive | AC50 [7]: 71.3 µM (active) | outcome [7]: inactive | outcome [8]: inactive | AC50 [9]: 49.6 µM (active) | outcome [9]: inactive

Clc1nc(C(Cl)(Cl)Cl)c(Cl)c(Cl)c1Cl
outcome [1]: inactive | outcome [2]: inactive | outcome [3]: inactive | outcome [4]: inactive | outcome [5]: inactive | outcome [6]: inactive | outcome [7]: inactive | outcome [8]: inactive | outcome [9]: inactive

COC(=O)C1=C(C)NC(C)=C(C(=O)OCCN(C)Cc2ccccc2)C1c1cccc([N+](=O)[O-])c1 (stereo not drawn)
outcome [1]: inactive

C=CC(C)(C)O
outcome [1]: inactive

COc1ccnc(CS(=O)c2nc3cc(OC(F)F)ccc3[nH]2)c1OC (stereo not drawn)
outcome [1]: inactive

CCc1c(C)cc(N)c(CC)c1N
outcome [1]: inactive

NC(=O)NC1NC(=O)NC1=O (stereo not drawn)
outcome [1]: inactive | outcome [2]: inactive | outcome [3]: inactive | outcome [4]: inactive | outcome [5]: inactive | outcome [6]: inactive | outcome [7]: inactive | outcome [8]: inactive | outcome [9]: inactive

CCN(CC)CCOC(=O)c1ccc(N)cc1
outcome [1]: inactive | outcome [2]: inactive | outcome [3]: inactive | outcome [4]: inactive | outcome [5]: inactive | outcome [6]: inactive | outcome [7]: inactive | outcome [8]: inactive | outcome [9]: inactive

O=C(Cl)c1cccc(C(=O)Cl)c1
outcome [1]: inactive | outcome [2]: inactive | AC50 [3]: 46.1 µM (active) | outcome [3]: inactive | outcome [4]: inactive | outcome [5]: inactive | outcome [6]: inactive | outcome [7]: inactive | outcome [8]: inactive | outcome [9]: inactive

C[C@]12CC[C@H]3[C@@H](CCC4=CC(=O)CC[C@@]43C)[C@@H]1CC[C@@H]2C(=O)CO
outcome [1]: inactive | outcome [2]: inactive | outcome [3]: inactive | outcome [4]: inactive | outcome [5]: inactive | outcome [6]: inactive | outcome [7]: inactive | outcome [8]: inactive | outcome [9]: inactive

O=C(O)CCCCCCCCCCC(=O)O
outcome [1]: inactive

CC(C)c1cccc(O)c1
outcome [1]: inactive | outcome [2]: inactive | outcome [3]: inactive | outcome [4]: inactive | outcome [5]: inactive | outcome [6]: inactive | outcome [7]: inactive | outcome [8]: inactive | outcome [9]: inactive
